Hit rate of the full screen: of about 300,000 compounds, about 480 (0.16%) were called active.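 How the source made its calls: active means inhibition over 29.93%, a cutoff 3 SD above the screen mean, later confirmed by dose response; inconclusive means inhibition over 29.93% but no dose response follow-up; inactive means inhibition at most 29.93% or unconfirmed.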 Only a sample is shown. Entries with a potency or affinity are not part of this list.
Assay: PhoP-dependent GFP reporter repression – Salmonella Typhimurium, primary screen (AID 1863);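 further: 0% = low Mg2+ inducing control and 100% = high Mg2+ repressing control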
Conditions: S. Typhimurium PhoP-regulated promoter GFP reporter, 4 h; at 50 µM; active compounds read high

inhibition, inactive:
Cc1ccc(S(=O)(=O)NC(=O)NCc2ccc(F)cc2)cc1 -2.51%, COc1ccc(-c2nnc(SCC(=O)NC(=O)NCc3ccccc3)o2)cc1 2.48%, CCCc1cc(=O)oc2cc(C)cc(OCC(=O)NCCCN3CCCC3=O)c12 -4.85%, Cn1nnnc1SCc1nc2ccccc2s1 -6.44%, COc1c(C(=O)Nc2ccc(CN3CCOCC3)cc2)cc2ccccc2c1Br 2.69%, C[C@H]1[C@H](NC(=O)C(=NOC(C)(C)C(=O)O)c2csc(N)n2)C(=O)N1S(=O)(=O)O -6.02%, CN(C)CCn1nnnc1SCC1=C(C(=O)O)N2C(=O)[C@@H](NC(=O)Cc3csc(N)n3)[C@H]2SC1 2.16%, C=CC1=C(C(=O)O)N2C(=O)C(NC(=O)Cc3ccccc3)C2SC1 (centres undefined) -2.7%, CC1=C(C(=O)O)N2C(=O)C(NC(=O)c3ccn(C)n3)C2SC1 (centres undefined) 5.21%, COC(c1ccccc1)(c1ccccc1)C(Oc1nccc(C)n1)C(=O)O (centres undefined) -3.3%, COc1cccc(C(=O)Nc2cnc(NC(=O)c3ccco3)cc2C)c1 12.2%, C=CCN=C(NC#N)SCC(=O)c1cccc(OC)c1 -4.71%, O=C(NCCCn1ccnc1)/C(=C\c1ccc(Br)cc1)NC(=O)c1ccccc1F -5.42%, COc1cc(O)c(C(CC(=O)N2CCOCC2)c2cc(OC)c(OC)c(OC)c2)c(OC)c1 (centres undefined) -0.44%, CO[C@H]1C=CO[C@@]2(C)Oc3c(C)c(O)c4c(O)c(c5c(c4c3C2=O)NC2(CCN(CC(C)C)CC2)N=5)=NC(=O)C(C)=CC=C[C@H](C)[C@H](O)[C@@H](C)[C@@H](O)[C@@H](C)[C@H](OC(C)=O)[C@@H]1C -10.1%, CO[C@H]1C=CO[C@@]2(C)Oc3c(C)c(O)c4c(O)c(c(C=NN5CCN(C6CCCC6)CC5)c(O)c4c3C2=O)NC(=O)C(C)=CC=C[C@H](C)[C@H](O)[C@@H](C)[C@@H](O)[C@@H](C)[C@H](OC(C)=O)[C@@H]1C -1.76%, COc1ccccc1CNC(=O)C(=O)NCC1OCCN1C(=O)c1cccs1 (centres undefined) -7.58%, CCOc1ncccc1C(=O)NCCCSc1ccccc1 4.02%, COc1ccc(Cl)cc1/C=C(\C#N)C(N)=O -5.64%, Cc1ccnc(SCCn2c(N3CCCCC3)nc3c2c(=O)[nH]c(=O)n3C)n1 2.87%, CC(=O)Nc1ccc(S(=O)(=O)NCc2cc(=O)n(C)c(=O)n2C)cc1 1.8%, CCOc1cc(C2/C(=C(/O)c3ccc(OC(C)C)cc3)C(=O)C(=O)N2CCCOC)ccc1O (centres undefined) -4.64%, CCc1cc2c3c(c1)/C(=C1/SC(N)=NC1=O)C(=O)N3C(C)(C)C=C2C 2.08%, Cc1cc(C)cc(CN2C(=O)NC3(CCCCCC3)C2=O)c1 -9.68%, Oc1ccccc1CNCc1ccccc1 4.46%, CC(NCc1ccccc1O)c1ccccc1 (centres undefined) -3.45%, CN(C)S(=O)(=O)c1cccc(NC(=O)c2ccc(S(=O)(=O)N3CCCC3)cc2)c1 -7.11%, CC(C)OCCCNc1nc2c(-c3ccccc3)nnn2c2ccccc12 -3.07%, COc1cc(NC(=O)Cn2cnc(S(=O)(=O)N3CCC(C)CC3)c2)cc(OC)c1OC -7.04%, CC[C@H]1OC(=O)[C@H](C)[C@@H](O[C@H]2C[C@@](C)(OC)[C@@H](O)[C@H](C)O2)[C@H](C)[C@@H](O[C@@H]2O[C@H](C)C[C@H](N(C)C)[C@H]2O)[C@](C)(O)C[C@@H](C)C(=NOCOCCOC)[C@H](C)[C@@H](O)[C@]1(C)O 2.91%, CC[C@H]1OC(=O)[C@H](C)[C@@H](O[C@H]2C[C@@](C)(OC)[C@@H](O)[C@H](C)O2)[C@H](C)[C@@H](O[C@@H]2O[C@H](C)C[C@H](N(C)C)[C@H]2O)[C@](C)(O)C[C@@H](C)C(=O)[C@H](C)[C@@H](O)[C@]1(C)O 6.93%, CCOC(=O)N/N=C\c1cccc(OC)c1OC/C=C/c1ccccc1 1.25%, COc1ccccc1CN1C[C@@H]2C[C@@H](c3[nH]c4c(C)cccc4c3C)N3CCC[C@@]23C1=O -4.79%, CCOc1cccc(C(=O)NNC(=O)CCC(=O)O)c1 4.57%, NC(=O)c1ccccc1OCC(=O)N1CCCc2ccccc21 -3.13%, Cc1ccc(CN2CCC(c3nc4ccc(Cl)cc4[nH]3)CC2)cc1 22.6%, Clc1ccc2nc(C3CCN(Cc4ccccc4)CC3)[nH]c2c1 18.6%, COc1ccc(Oc2ncnc3sccc23)cc1 9.87%, Cc1cc(=O)oc2cc(OCC3CC(c4ccc(Br)cc4)=NO3)ccc12 (centres undefined) -2.2%, Cc1ccc(Cl)cc1NC(=O)C1C2CCC(O2)C1C(=O)O (centres undefined) -0.09%, FC(F)(F)c1ccc(N/N=C/c2cccnc2)nc1 -0.8%, Fc1cccc(/C=N/Nc2ccccn2)c1 10.3%, CCOc1cc(C2C(C(=O)c3ccccc3)=C(C(=O)OC)Nc3nnnn32)ccc1O (centres undefined) -7.95%, CCOc1ccc(NC(=O)Cn2c(=O)oc3cc(Cl)ccc32)cc1 -5.34%, OC(c1cc(C(F)(F)F)nc2c(C(F)(F)F)cccc12)C1CCCCN1 (centres undefined) -7.43%, FC(F)(F)c1cc(-c2ccccc2)nc(NC2CCCC2)n1 2.27%, CC(O)(c1ccccc1)C(c1ccccc1)C1CCCCN1 (centres undefined) 5.86%, O[C@@H](c1cc(C(F)(F)F)nc2c(C(F)(F)F)cccc12)[C@H]1CCCCN1 9.26%, Cc1ccccc1CN1[C@@H]2c3ccccc3C[C@@H]2OCCS1(=O)=O 5.91%, Nn1c(SCC(=O)Nc2ccc3c(c2)OCO3)nncc1=O -10%, Cc1cccnc1NC(=O)c1ccc2c(c1)OCO2 5.72%, CN(Cc1cc([N+](=O)[O-])c2cccnc2c1O)C1CCCCC1 24.8%, O=[N+]([O-])c1cc([N+](=O)[O-])c2cccnc2c1Oc1ccccc1O 11.2%, O=[N+]([O-])c1ccc(O)c2ncccc12 -0.36%, O=[N+]([O-])c1cccc2c(Cl)ccnc12 -15%, O=[N+]([O-])c1ccc(O)c2cccnc12 4.87%, O=[N+]([O-])c1ccc(Cl)c2cccnc12 2.44%, Nc1nonc1C(=O)NCCNC(=O)c1cccs1 17.7%, O=C(O)C1CCN(C(=O)COc2ccc3c4c(c(=O)oc3c2)CCCC4)CC1 4.17%, COc1ccc(N2CCN(c3oc(-c4ccco4)nc3C#N)CC2)cc1 26.4%, COc1cc(S(=O)(=O)n2ccnc2)ccc1Br -8.94%, O=C(NCC1CCCO1)C(C(=O)c1ccc(F)cc1)n1ccccc1=O (centres undefined) 2.45%, COc1ccc(S(=O)(=O)n2oc(=O)cc2-c2ccccc2)cc1 -4.7%, CCN(CC)C(=S)Nc1ccc([N+](=O)[O-])cc1 3.9%, Oc1ccc(Cl)cc1CNn1cnnc1 18.7%, Oc1ccc(Cl)cc1CNc1ccccn1 14.1%, O=C(c1cc2c(=O)oc3ccccc3c2s1)N1CCOCC1 2%, CCOC(=O)NCC(C#CCN(CC)CC)N(CC)CC (centres undefined) 4.11%, O=C(O)CSc1cc(NS(=O)(=O)c2ccc(Cl)cc2)c2ccccc2c1O -5.26%, O=C(O)CSc1cc(NS(=O)(=O)c2ccc(Br)cc2)c2ccccc2c1O 0.22%, CC(C)Oc1ccc(C(=O)OC(C)C(=O)Nc2nc(-c3cccc([N+](=O)[O-])c3)cs2)cc1 (centres undefined) 3.69%, COc1ccc(CN2C3CCC2CC(NC(=O)c2cccc(F)c2)C3)cc1 (centres undefined) 5.59%, Cc1ccc(C23CC4CC(CC(CN)(C4)C2)C3)cc1 26.1%, NCC12CC3CC(C1)CC(c1ccc(Cl)cc1)(C3)C2 10.5%, CCOC(=O)N1CCN(C(=O)c2ccc(NS(C)(=O)=O)cc2)CC1 12.6%, O=C(NCCc1ccccc1)c1ccc(-c2ccc(F)cc2)o1 0.73%, CCSc1nc(N2CCOCC2)c2ccccc2n1 -4.32%, COc1cc(NC(=O)Cn2ccsc2=N)c(C)cc1[N+](=O)[O-] 0.16%, CCc1ccc2[nH]c3nc(N/N=C/c4cccc(O)c4)nnc3c2c1 1.71%, Oc1ccc(/C=N\Nc2nncc(-c3ccccc3)n2)cc1 1.9%, CC(=O)N/N=C/c1c(C)[nH]n(-c2ccccc2)c1=O 3.32%, COc1ccc(S(=O)(=O)NCC(=O)N(CC(=O)NCc2ccco2)Cc2ccc(F)cc2)cc1 6.01%, Oc1ccccc1Nc1ccccn1 0.2%, c1ccc(Nc2ccccn2)nc1 -3.66%, CCCc1[nH]nc2c1C(c1ccc(OC)c(Cn3nnc4ccccc43)c1)C(C#N)=C(N)O2 (centres undefined) 6.36%, CC(C)(C)OC(=O)N1CCN(C(=O)c2[nH]cnc2C(=O)N[C@@H](Cc2ccccc2)C(=O)OCc2ccccc2)CC1 7.86%, COc1ccc(OC)c(N2C(N)=NC(N)=NC23CCCC3)c1 -1.52%, COc1cccc(C(=O)Nc2nnc(-c3cccs3)o2)c1 8.85%, O=C(Nc1nnc(-c2cccs2)o1)c1cccc(C(F)(F)F)c1 -1.86%

— PubChem BioAssay AID1863 (Southern Research Specialized Biocontainment Screening …, 2009)
